# Screening data (PubChem)
# BAZ2B block – BAZ2B (human) inhibition | Q9UIF8 | AlphaScreen BAZ2B-H3K14Ac peptide displacement | Potency, µM (highest dose often 114 µM), inactives show top-dose activity change, negative = inhibition, usual class: inhibitors | actives 4.4% (n = 360,000) | AID 504333; also: % is scaled to controls: 0 for no effect and ±100 for the full control effect; nearly all actives have a fitted effect of over 60% in size
#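 AlphaScreen displacement of biotin-H3(5-23)K14Ac peptide (50 nM final) from BAZ2B (50 nM final) in PBS pH 7.4, 0.01% Tween-20; complex preformed 30 min RT, then compounds (top 110 uM) 30 min RT, beads 20 min dark.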
# G9a inh – blocks human histone lysine methyltransferase G9a. G9a H3K9 monomethylation, AlphaScreen, 2 h. Q96KQ7. AID 504332. Potency, µM (doses to about 102 µM), inactives show at the highest dose activity, negative = inhibition, hits mostly inhibitors. actives 8.8% (n = 350,000); also: % is scaled to controls: 0 for no effect and ±100 for the full control effect; nearly all actives have a fitted effect of over 75% in size
# Target sequence (Q96KQ7 913-1193 limits assumed): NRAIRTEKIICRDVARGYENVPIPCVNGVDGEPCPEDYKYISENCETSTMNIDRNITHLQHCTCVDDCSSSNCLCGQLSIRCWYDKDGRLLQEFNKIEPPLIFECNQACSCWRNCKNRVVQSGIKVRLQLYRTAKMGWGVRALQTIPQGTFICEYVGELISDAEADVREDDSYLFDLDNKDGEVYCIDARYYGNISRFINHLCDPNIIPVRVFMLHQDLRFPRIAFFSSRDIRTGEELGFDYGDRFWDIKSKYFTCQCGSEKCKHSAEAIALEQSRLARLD
#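 AlphaScreen detection with an anti-monomethyl H3K9 antibody quantified product after a 2 h room-temperature reaction containing 500 nM biotinylated H3K9 peptide, 20 µM SAM and 20 nM enzyme, which had been preincubated 15 min with compound.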
# HP1b chromo inh – blocks HP1-beta chromodomain binding to methylated histone tails; actives 0.56% (n = 390,000); AlphaScreen HP1-beta / biotin-H3K9me3 peptide binding; Potency, µM (series often up to 114 µM), for the others: top-dose activity change, negative = inhibition, usual class: inhibitors; also: nearly all actives have a fitted effect of over 70% in size
# Target sequence (P83916 whole entry, looked up): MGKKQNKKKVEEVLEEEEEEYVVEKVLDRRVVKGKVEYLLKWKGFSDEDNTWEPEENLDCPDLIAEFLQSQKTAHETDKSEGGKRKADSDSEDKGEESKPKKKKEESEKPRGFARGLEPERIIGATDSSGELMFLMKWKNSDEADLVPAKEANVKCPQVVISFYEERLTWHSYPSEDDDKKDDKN
#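 Compound inhibition of the preformed complex between 50 nM HP1-beta and 50 nM biotinylated H3K9me3 peptide was read by AlphaScreen. Buffer was PBS pH 7.4 with 0.01% Tween-20. Incubations ran 30 min at room temperature, with 10 ug/mL donor/acceptor beads.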
# Sfp inh – blocks B. subtilis Sfp PPTase activity. Q9F4F7. Biochemical Sfp PPTase activity, qHTS. Potency, µM, for inactives: largest response in the series, negative = inhibition, usual class: inhibitors. actives 3.5% (n = 310,000). AID 1490;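 also: the enzyme is Sfp with the accession as filed and its product quenches rhodamine fluorescence; 0% = enzyme reaction without inhibitor and -100% = no enzyme wells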
#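 Fluorescence-quenching assay: 15 nM Sfp-PPTase preincubated 15 min at room temperature with compound, then 5 uM rhodamine-CoA and 12.5 uM BHQ-2-labelled YbbR peptide added. Fluorescence (ex 525/em 598 nm) read at start and after 30 min; difference gives rate.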
# JMJD2A Tudor inh – blocks the human JMJD2A Tudor domain | Potency, µM (highest dose often 114 µM), for the others: at the highest dose activity change, negative = inhibition, actives largely listed as inhibitors | AlphaScreen JMJD2A-Tudor / H3K4me3 peptide binding | O75164 | actives 4.4% (n = 390,000); also: % is scaled to controls: 0 for no effect and ±100 for the full control effect; nearly all actives have a fitted effect of over 50% in size
# An asterisk follows results filed as active; ? = inconclusive; / = no result shown; ! = repeats disagree; [ ] = another dose, or the depositor's remark. Hits are enriched below; roughly 12% of the tested compounds scored in any of these assays. Calls follow the shape of the dose curve; as a rule, active = well fitted curve in the direction sought with a large enough effect; inconclusive = small, poorly fitted or top-dose-only effect, or another doubt; inactive = no such curve, though single readings can be large; an effect the other way counts as inactive or inconclusive. Potency is read from the fitted curve at half-maximal effect.
SMILES,BAZ2B block,G9a inh,HP1b chromo inh,Sfp inh,JMJD2A Tudor inh
CC1CC2(C)C(CCC3C2CCC2(C)C(OP(=O)(N4CC4)N4CC4)CCC32)CC1=O (centres undefined),/,/,23%,/,-26%
OCC(O)Cc1ccc2c(c1)OCO2 (centres undefined),/,-19%[2.33 µM],/,5%,/
CC(=O)O.CC(=O)O.[Cd],/,/,/,25µM*,/
CC(C)(C)c1cc(C=C(C#N)C#N)cc(C(C)(C)C)c1O,?,13µM*,18%,56µM*,3%
O=c1[nH]c(=S)n(-c2ccc(F)cc2)c(O)c1/C=N/N1CCOCC1,?,45µM*,39%,4%,8%
Cc1cccc(NC(=O)c2ccc(F)c(S(=O)(=O)N3CCN(c4ccc(F)cc4)CC3)c2)c1,-15%,?,23%,/,?
CN1CCc2c(c(N3CCCCC3)nc3n[nH]c(N)c23)C1,9%,19%[12.7 µM],19%,7%,-8%
CCc1ccc(OCC(=O)N2CCN(CCc3ccccn3)CC2)cc1,-4%,-3%[59 µM],43%,/,-14%
COc1ccccc1-n1c(CNCC2CCCO2)nc2ccccc2c1=O (centres undefined),-15%,-36%[59 µM],20%,6%,-11%
CC1=CC(=O)c2c(O)cccc2C1=O,/,-98%[2.33 µM],/,35µM*!,/
C=CCC1C(=O)NC(=S)NC1=O,6%,8.9µM*,-19%,50µM*,89µM*
c1ccc(CN2CCc3nc4ccccc4cc3C2)cc1,-17%,10%,21%,8%,-17%
CN[C@H]1C[C@H]2O[C@@](C)([C@H]1OC)n1c3ccccc3c3c4c(c5c6ccccc6n2c5c31)C(=O)NC4,-37%,?,/,-13%,/
CCN(CC)c1ccc(CNc2nc3ccccc3n2C)cc1,45µM*,/,24%,-2%,?
Cc1cccc(NC(=O)N[C@@H]2N=C(c3ccccc3)c3ccccc3N(CC(=O)c3ccccc3C)C2=O)c1,/,/,/,12%,/
CN1CCCC(C(=O)c2ccc(-c3ccccc3)cc2)C1 (centres undefined),-3%,/,14%,3%,-9%
O=[N+]([O-])c1ccc(N2CCCC2)cc1N/N=C1\CN2CCC1CC2,?,?,?,12%,-35%
C[C@@H]1Cc2c(Cl)cc(C(=O)N[C@H](Cc3ccccc3)C(=O)O)c(O)c2C(=O)O1,/,/,/,6%,/
COc1cc2c(cc1OC)-c1c(OC)c(OC)c(OC)c3ccnc(c13)C2=O,28µM*,?,-1%,15%,?
Cc1[nH]n(-c2ccccc2)c(=O)c1C(c1ccc([N+](=O)[O-])cc1)c1c(C)[nH]n(-c2ccccc2)c1=O,40µM*,11µM*,35µM*,-11%,18µM*
N#CC(C#N)=Cc1ccc(N2CCCC2)cc1,-13%,-26%,7%,-1%,-3%
N[C@H](Cn1ccc(=O)c(O)c1)C(=O)O,/,18%[21.5 µM],/,-3%,/
Oc1cccc2nc3ccccc3nc12,?,28µM*,-29%,-15%,?
COC(=O)Cn1cc(/C=C2\C(=O)NC(=O)N(c3ccccc3)C2=O)c2ccccc21,-4%,-5%,31%,-24%,-25%
O=c1[nH]c(=O)n(Cc2ccccc2)c(O)c1C=NCCN1CCNCC1,1%,-37%[12.7 µM],40%,?,-15%
SMILES,BAZ2B block,G9a inh,HP1b chromo inh,Sfp inh,JMJD2A Tudor inh
O=[N+]([O-])c1ccccc1CNCCc1ccc(F)cc1,50µM*,7.9µM*,?,-17%,10µM*
C=CCn1c(O)c(C(C)=Nc2ccc(C(=O)OCC)cc2)c(=O)[nH]c1=O,79µM*,?,30%,-29%,5%
CC1CN(c2ccccc2)NC1=O (centres undefined),-22%,35µM*,40%,11%,13%
CCOC(=O)C1CCCN(Cc2ccc(-c3ccccc3)cc2)C1 (centres undefined),?,/,-27%,?,28µM*
Cc1cccc(N2C(=O)NC(=O)/C(=C\c3ccc4c(c3)CCCN4Cc3ccccc3)C2=O)c1,?,?,15%,45µM*,-24%
C=C1C([C@@H](O)C[C@H](C)C2O[C@@]3(CCCCO3)CC[C@H]2C)OC2CC[C@@]3(CC[C@@H](/C=C/[C@@H](C)C4CC(C)=C[C@]5(O4)O[C@H](C[C@@](C)(O)C(=O)O)CCC5O)O3)OC2[C@@H]1O (some centres undefined),/,12%[59 µM],/,-2%,/
O=C1NC(=S)SC1=Cc1ccc(N(CCCl)CCCl)cc1,/,/,?,/,32µM*
COc1ccc(OC)c(CCNCc2c(C(=O)O)c(C)n(Cc3ccc(F)cc3Cl)c2C)c1,50µM*,-27%[59 µM],16%,/,?
CCOC(=O)c1c(C)n(Cc2ccco2)c2ccc(O)cc12,?,8.9µM*,16%,45µM*,-27%
CCN(CC)c1ccc(CNCCc2ccc(F)cc2)cc1,45µM*,13µM*,-17%,2%,?
COC(=O)[C@@H]1C[C@@]2(O)[C@@H](O)[C@@H](O)[C@@H](O)C[C@H]2N1Cc1cccnc1,/,/,/,39%,/
COC(=O)C1=C(c2c(C)noc2C)C[C@@H]2CC[C@H]1N2C(=O)NCCCOC(C)C,9%,7%[0.501 µM],21%,/,-9%
Clc1ccccc1Cl,/,21%[59 µM],/,15%,/
CCCC[n+]1cc(=N)o[n-]1,/,/,49%,/,-9%
Oc1cn2c(n1)Nc1ccc(Cl)c(Cl)c1C2,/,?,/,6%,/
CC(C(=O)c1cn(C)c2ccccc12)c1ccccc1 (centres undefined),2%,0%[59 µM],59%,-10%,1%
CCOP(=O)(c1ccccc1)C(O)c1ccc(F)cc1 (centres undefined),6%,0.63µM*,28%,22%,5%
Cc1cc(C=C2C(=O)NC(=S)NC2=O)c(C)n1-c1ccc2c(c1)OCO2,?,11µM*,2%,45µM*,?
Cn1cccc1/C=C1/C(=O)NC(=O)N(Cc2ccc(F)cc2)C1=O,45µM*,40µM*,10%,-15%,-32%
COc1cc(CN2CCc3nc(N4CCN(c5ccccn5)CC4)ncc3C2)cc(OC)c1OC,50µM*,?,?,/,79µM*
CC(CCN1CC1)=NNC(=O)Nc1cccc2ccccc12,/,/,20%,/,-31%
CN1C(=O)C(=Cc2ccc(N3CCCCCC3)o2)C(=O)N(C)C1=S,?,45µM*,-50%,-22%,?
C=CCN1C(=O)NC(=O)/C(=C/c2ccc(N(C)C)c(Br)c2)C1=O,-33%,16µM*,33%,50µM*,-12%
Cc1nc2cc(-c3ccc(Cl)cc3)nn2c(C)c1CCC(=O)N1CCC2(CC1)OCCO2,/,/,25%,/,-15%
